“And” between values parts separate entries of the source, which are not always exact repeats. Equal values may be shown once.

The target of the first assay is Dual specificity protein kinase CLK2 (Homo sapiens) (UniProt P49760). Conditions: at 0.1 µM.
Chain of Dual specificity protein kinase CLK2 (Homo sapiens) (P49760 whole entry, looked up): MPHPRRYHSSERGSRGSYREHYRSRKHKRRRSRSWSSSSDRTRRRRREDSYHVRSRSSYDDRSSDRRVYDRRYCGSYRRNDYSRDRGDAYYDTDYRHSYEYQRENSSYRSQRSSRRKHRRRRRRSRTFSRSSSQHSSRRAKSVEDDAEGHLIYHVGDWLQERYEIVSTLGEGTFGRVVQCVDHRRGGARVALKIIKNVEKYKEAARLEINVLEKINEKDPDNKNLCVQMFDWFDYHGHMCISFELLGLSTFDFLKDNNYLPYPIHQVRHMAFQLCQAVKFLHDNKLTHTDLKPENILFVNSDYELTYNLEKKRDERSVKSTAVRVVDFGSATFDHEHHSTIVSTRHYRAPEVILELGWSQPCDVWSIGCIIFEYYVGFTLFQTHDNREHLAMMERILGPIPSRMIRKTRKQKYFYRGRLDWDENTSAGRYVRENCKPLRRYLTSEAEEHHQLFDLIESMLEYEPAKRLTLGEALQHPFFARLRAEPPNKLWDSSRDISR
As usually defined, the inhibition is the relative decrease from the control value, in per cent. As for `Cc1cc(O)cc(C)c1/C=C/c1cncc(C(N)=O)c1`, the inhibition is -0.7%.
On the same count and under the same terms, the result for `CC1=C(C(=O)Nc2ccc3[nH]ncc3c2)C(c2ccc(F)cc2)N=C(c2ccc(C(F)(F)F)nc2)N1` (configuration not stated) reads 0.46%; that for `COc1c(C(N)=O)cc(-c2ccc(Cl)cc2)cc1-c1ccc(S(N)(=O)=O)cc1`, 3.22%.
Still for that read-out and setting: the result for `Cc1cc(O)cc(C)c1/C=C/c1cncc(C(=O)OC(C)(C)C)c1` reads 0.65%; that for `COc1ccc(Nc2ncc(-c3ccccc3)o2)cc1OC`, 0.23%; that for `Fc1ccc(Nc2nccc(-c3c(-c4ccc(C(F)(F)F)cc4)nn4ncccc34)n2)cc1F`, 2.15%.
On the same count and under the same terms, with `O=C(O[C@H]1CN[C@H](C#Cc2cc3ncnc(Nc4ccc(OCc5cccc(F)c5)c(Cl)c4)c3s2)C1)N1CCOCC1` the figure was -0.15%; with `COc1ccc2ncn(-c3cc(O[C@H](C)c4ccccc4C(F)(F)F)c(C(N)=O)s3)c2c1`, 0.34%.
On to `CNC(=O)c1ncccc1Nc1nc(Nc2cc3c(cc2OC)CCCN3C(=O)CN(C)C)nc2[nH]ccc12`, for which the inhibition was 54.3%.
The same measure, in the same setting: with `COc1ccccc1-c1cc(/C=C2\C(=O)Nc3ncc(Br)cc32)cc(Br)c1O` the figure was 1.63%; with `c1cnn2ncc(-c3ccnc(NCCCN4CCOCC4)n3)c2c1`, 1.77%.
On the same count and under the same terms, the result for `CCCNc1cccc(-n2ncc3c(N/N=C/c4ccncc4)ncnc32)c1` reads 3.08%; that for `OCCCNc1nccc(-c2c(-c3ccc(F)cc3)nn3cc(C(F)(F)F)ccc23)n1`, 0.1%.
Regarding `CS(=O)(=O)Nc1ccc(-c2ccc3c(NC(=O)C4CC4)n[nH]c3c2)cc1`, the inhibition worked out at 0.87%.
As to `CN1CCC(C(=O)Nc2n[nH]c3nc(-c4ccc(O)cc4)c(Br)cc23)CC1`, the inhibition was 2.03% and 1.85%.
Same read-out and setting: with `CS(=O)(=O)Nc1ccc(-c2cc(-c3ccccc3)cc(C(N)=O)c2N)cc1` the figure was 0.11%; with `COc1cccc(Nc2nccc(-c3cnn4ncccc34)n2)c1`, 93.9%; with `CS(=O)(=O)CCNCc1ccc(-c2ccc3ncnc(Nc4ccc(OCc5ccccc5)cc4)c3c2)o1`, 0.03%.
The same measure, in the same setting: with `CC(C)c1ccc(-c2cc(-c3c[nH]nc3-c3ccccn3)ccn2)cc1` the figure was 0.9%; with `FC(F)(F)CNc1nccc(-c2cnn3ncccc23)n1`, 5.19%; with `Cc1nnc(-c2cccc(-c3ccc(C(=O)NCC4CC4)cc3)c2)o1`, 1.61%.
Still for that read-out and setting: with `COc1ccc(-c2nn3ncccc3c2-c2ccnc(Nc3ccc(F)c(F)c3)n2)cc1` the figure was -1.03%; with `O=C(Nc1n[nH]c2nnc(-c3cccnc3)cc12)C1CC1`, 5.98%; with `NS(=O)(=O)c1ccc(N/N=C2\C(=O)Nc3cccc(CCc4ccncc4)c32)cc1`, 0.9%.
For the molecule `CNC(=O)c1cncc(/C=C/c2ccccc2C)c1`, the inhibition amounted to 2.83%.
On the same count and under the same terms, the result for `NS(=O)(=O)c1ccc(N/N=C2\C(=O)Nc3ccc(C(=O)NCc4ccncc4)cc32)cc1` reads 2.87%; that for `CCS(=O)(=O)c1ccc(OC)c(Nc2ncc(-c3cccc(F)c3)o2)c1`, 13%.
Still for that read-out and setting: with `COc1cccc(-n2ncc3c(N/N=C/c4ccc(C(=O)NCCN(C)C)cc4)ncnc32)c1` the figure was 21.6%.
Still for that read-out and setting: the result for `COC(=O)Nc1nc2ccc(Oc3ccc(NC(=O)Nc4cc(C(F)(F)F)ccc4F)cc3)cc2s1` reads 0.47%; that for `Cn1c(-c2nonc2N)nc2cnccc21`, 2.9%.
In the case of `CCN1CCC(C(=O)Nc2n[nH]c3nnc(-c4cccc(F)c4F)cc23)CC1`, the inhibition was -0.21%.

A further assay shares this target. Conditions: at 1 µM.
With `Cc1cc(O)cc(C)c1/C=C/c1cncc(C(N)=O)c1`, the inhibition was found to be 2.41%.
On the same count and under the same terms, the result for `CC1=C(C(=O)Nc2ccc3[nH]ncc3c2)C(c2ccc(F)cc2)N=C(c2ccc(C(F)(F)F)nc2)N1` (configuration not stated) reads -0.11%.
Consider `COc1c(C(N)=O)cc(-c2ccc(Cl)cc2)cc1-c1ccc(S(N)(=O)=O)cc1`, for which the inhibition was determined as 5.16%.
Same read-out and setting: with `Cc1cc(O)cc(C)c1/C=C/c1cncc(C(=O)OC(C)(C)C)c1` the figure was 0.81%; with `COc1ccc(Nc2ncc(-c3ccccc3)o2)cc1OC`, 5.9%.
Still for that read-out and setting: with `Fc1ccc(Nc2nccc(-c3c(-c4ccc(C(F)(F)F)cc4)nn4ncccc34)n2)cc1F` the figure was 1.63%; with `O=C(O[C@H]1CN[C@H](C#Cc2cc3ncnc(Nc4ccc(OCc5cccc(F)c5)c(Cl)c4)c3s2)C1)N1CCOCC1`, -0.4%.
Regarding `COc1ccc2ncn(-c3cc(O[C@H](C)c4ccccc4C(F)(F)F)c(C(N)=O)s3)c2c1`, the inhibition is 5.08%.
The same measure, in the same setting: with `CNC(=O)c1ncccc1Nc1nc(Nc2cc3c(cc2OC)CCCN3C(=O)CN(C)C)nc2[nH]ccc12` the figure was 93.1%.
For the molecule `COc1ccccc1-c1cc(/C=C2\C(=O)Nc3ncc(Br)cc32)cc(Br)c1O`, the inhibition was 5.09%.
The same measure, in the same setting: the result for `c1cnn2ncc(-c3ccnc(NCCCN4CCOCC4)n3)c2c1` reads 6.81%; that for `CCCNc1cccc(-n2ncc3c(N/N=C/c4ccncc4)ncnc32)c1`, 10.9%; that for `OCCCNc1nccc(-c2c(-c3ccc(F)cc3)nn3cc(C(F)(F)F)ccc23)n1`, 1.15%.
The same measure, in the same setting: the result for `CS(=O)(=O)Nc1ccc(-c2ccc3c(NC(=O)C4CC4)n[nH]c3c2)cc1` reads 3.05%; that for `CN1CCC(C(=O)Nc2n[nH]c3nc(-c4ccc(O)cc4)c(Br)cc23)CC1`, 3.04% and 2.87%; that for `CS(=O)(=O)Nc1ccc(-c2cc(-c3ccccc3)cc(C(N)=O)c2N)cc1`, 2.34%.
Same read-out and setting: the result for `COc1cccc(Nc2nccc(-c3cnn4ncccc34)n2)c1` reads 98.2%; that for `CS(=O)(=O)CCNCc1ccc(-c2ccc3ncnc(Nc4ccc(OCc5ccccc5)cc4)c3c2)o1`, 0.73%.
For `CC(C)c1ccc(-c2cc(-c3c[nH]nc3-c3ccccn3)ccn2)cc1`, the inhibition is -0.14%.
The same measure, in the same setting: the result for `FC(F)(F)CNc1nccc(-c2cnn3ncccc23)n1` reads 51%; that for `Cc1nnc(-c2cccc(-c3ccc(C(=O)NCC4CC4)cc3)c2)o1`, 1.14%.
Same read-out and setting: with `COc1ccc(-c2nn3ncccc3c2-c2ccnc(Nc3ccc(F)c(F)c3)n2)cc1` the figure was 0.41%.
Same read-out and setting: the result for `O=C(Nc1n[nH]c2nnc(-c3cccnc3)cc12)C1CC1` reads 43.4%.
Turning to `NS(=O)(=O)c1ccc(N/N=C2\C(=O)Nc3cccc(CCc4ccncc4)c32)cc1`, the inhibition was found to be 4.17%.
Same read-out and setting: with `CNC(=O)c1cncc(/C=C/c2ccccc2C)c1` the figure was 2.46%; with `NS(=O)(=O)c1ccc(N/N=C2\C(=O)Nc3ccc(C(=O)NCc4ccncc4)cc32)cc1`, 36.8%.
Still for that read-out and setting: the result for `CCS(=O)(=O)c1ccc(OC)c(Nc2ncc(-c3cccc(F)c3)o2)c1` reads 63.1%; that for `COc1cccc(-n2ncc3c(N/N=C/c4ccc(C(=O)NCCN(C)C)cc4)ncnc32)c1`, 73.7%; that for `COC(=O)Nc1nc2ccc(Oc3ccc(NC(=O)Nc4cc(C(F)(F)F)ccc4F)cc3)cc2s1`, 3.04%.
With `Cn1c(-c2nonc2N)nc2cnccc21`, the inhibition worked out at 10.3%.
The same measure, in the same setting: the result for `CCN1CCC(C(=O)Nc2n[nH]c3nnc(-c4cccc(F)c4F)cc23)CC1` reads 2.56%.

The values are drawn from ChEMBL document CHEMBL1961873, “Compounds: GSK PKIS; Assays: Nanosyn kinase panel” (2012).
